# Source: PubChem BioAssay (The Scripps Research Institute Molecular Screening Center)
# PAFAH1B2 inh: PAFAH1B2 enzyme inhibitors, primary screen, biochemical, fluorescence polarization, human; AID 492953, 2010; Platelet-activating factor acetylhydrolase IB subunit alpha2 (Homo sapiens), P68402; 340,000 tested, 1.2% active; inhibition, % at 3.39 µM; recombinant PAFAH1B2, FP-rhodamine activity probe;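 active = inhibition above the mean of all tested compounds plus 3 SD, cut at about 24% in these data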;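 note: 0% = enzyme with DMSO and 100% = wells lacking PAFAH1B2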
# Target sequence (P68402 whole entry, looked up): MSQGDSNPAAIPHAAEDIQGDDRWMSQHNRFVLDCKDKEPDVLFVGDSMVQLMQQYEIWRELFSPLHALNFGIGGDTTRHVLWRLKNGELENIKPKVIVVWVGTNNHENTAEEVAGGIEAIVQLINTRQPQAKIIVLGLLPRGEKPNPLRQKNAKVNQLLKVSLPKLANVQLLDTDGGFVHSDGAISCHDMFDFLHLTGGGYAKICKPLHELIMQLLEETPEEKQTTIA
# eLon inh: inhibitors of E. coli Lon protease, primary screen, biochemical, fluorescence polarization. inhibition, % at 7.94 µM. purified E. coli Lon protease. P0A9M0. 360,000 tested, 0.42% active; in the data active = inhibition above about 13%, passing the limit was not always enough;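 note: 0% = enzyme with probe and DMSO and 100% = no enzyme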
# pPAFAH FP inh: pPAFAH enzyme inhibitors, primary screen, biochemical, fluorescence polarization, human; Platelet-activating factor acetylhydrolase (Homo sapiens), Q13093; recombinant pPAFAH, FP-rhodamine probe fluorescence polarization; inhibition, % at 3.39 µM; 330,000 tested, 1.5% active;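 active = inhibition above the mean inhibition across the screen plus 3 SD, cut at about 25% in these data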;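 note: inhibitors block binding of the rhodamine activity-based probe so polarization drops; 0% = enzyme with DMSO and 100% = wells lacking pPAFAH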
# Target sequence (Q13093 whole entry, looked up): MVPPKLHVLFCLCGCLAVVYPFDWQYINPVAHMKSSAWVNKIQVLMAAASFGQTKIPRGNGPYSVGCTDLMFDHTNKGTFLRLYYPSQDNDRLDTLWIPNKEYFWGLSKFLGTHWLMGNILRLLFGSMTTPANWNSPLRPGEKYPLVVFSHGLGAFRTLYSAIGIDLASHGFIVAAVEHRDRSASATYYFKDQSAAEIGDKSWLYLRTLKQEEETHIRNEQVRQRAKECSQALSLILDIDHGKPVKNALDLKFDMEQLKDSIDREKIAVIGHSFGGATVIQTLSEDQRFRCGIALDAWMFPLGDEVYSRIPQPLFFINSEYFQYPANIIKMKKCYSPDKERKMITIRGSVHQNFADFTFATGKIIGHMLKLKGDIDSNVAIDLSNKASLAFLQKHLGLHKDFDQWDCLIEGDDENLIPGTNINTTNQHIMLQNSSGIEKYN
# PAFAH2 inh: PAFAH2 enzyme inhibitors, primary screen, biochemical, fluorescence polarization, human; Platelet-activating factor acetylhydrolase 2, cytoplasmic (Homo sapiens), Q99487; recombinant PAFAH2, FP-rhodamine activity probe; inhibition, % at 3.39 µM; 340,000 tested, 0.99% active;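 active = inhibition above the mean over all tested compounds plus 3 SD, cut at about 30% in these data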;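 note: inhibitors block probe labeling of enzyme so polarization drops; 0% = enzyme with DMSO and 100% = wells lacking PAFAH2 protein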
# Rin1 Abl inh: inhibitors of Rin1-Abl protein binding, primary screen, biochemical, TR-FRET; 360,000 tested, 0.4% active; inhibition, % at 7.35 µM; Tyrosine-protein kinase ABL1 (Homo sapiens) + Ras and Rab interactor 1 (Homo sapiens), …; in the data active = inhibition above about 5%, passing the limit was not always enough
# PAFAH1B3 inh: PAFAH1B3 enzyme inhibitors, primary screen, biochemical, fluorescence polarization, human. 340,000 tested, 0.28% active. inhibition, % at 3.39 µM. recombinant PAFAH1B3, FP-rhodamine probe;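 active = inhibition above the screen-wide average of all tested compounds plus 3 SD, cut at about 25% in these data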;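 note: 0% = enzyme with DMSO only and 100% = wells lacking PAFAH1B3 protein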
# PAFAH2 confirm: PAFAH2 enzyme inhibitors, confirmation, biochemical, fluorescence polarization, human | 2,300 tested, 65% active | shares compounds with PAFAH2 inh | recombinant PAFAH2, FP-rhodamine activity probe | inhibition, % at 3.39 µM;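 active = mean inhibition over three repeats above a set limit taken from the earlier primary screen, cut at about 30% in these data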;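 note: inhibitor blocks binding of rhodamine activity probe so polarization falls; 0% = enzyme with DMSO and 100% = wells lacking PAFAH2 protein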
# Numbers without * were called inactive; / = no result given. A selection: hits, their analogues and other compounds. The true share with any hit is near 3.1%.
SMILES,PAFAH1B2 inh,eLon inh,pPAFAH FP inh,PAFAH2 inh,Rin1 Abl inh,PAFAH1B3 inh,PAFAH2 confirm
Cc1sc2ncnc(SCC(=O)Nc3ncccc3O)c2c1C,-3.7,-34.1,20.1,65.6*,-10.3,5.4,52.9*
O=C(C1CCCCC1)N1C[C@H](n2cc(C3CC3)nn2)[C@@H](O)C[C@@H]1c1ccc(Cl)cc1,/,2.7,/,/,0.0,/,/
CN(C(=O)c1ccccc1C(=O)OCC(=O)Nc1ccc(OC(F)F)cc1)c1ccccc1,-2.9,-2.0,15.1,64.6*,1.2,3.5,56.0*
O=c1oc(-c2cccs2)nc2sc3c(c12)CCCC3,-1.1,-1.7,5.8,42.3*,-0.8,11.0,37.8*
CCc1nnc(NC(=O)[C@@H](NS(=O)(=O)c2ccc3c(c2)OCCO3)C(C)C)s1,2.3,-5.9,/,1.3,-2.4,0.6,/
O=C(Cc1ccccc1)O/N=C1\CCCc2ccccc21,5.2,-4.3,5.5,-3.0,-0.5,2.8,/
O=C(Nc1ccc(C(=O)N2CCOCC2)cc1)C1CCCC1,0.5,-3.8,/,2.0,-2.4,7.0,/
CC(=O)Oc1ccc2c(=O)oc(-c3ccccc3)nc2c1,-1.6,-7.1,0.9,40.8*,-0.7,8.6,40.4*
O=C1CCC(=O)N1CCc1c[nH]c2ccccc12,1.5,0.5,4.5,2.9,-0.6,0.2,/
COc1ccccc1NC(=O)COC(=O)c1cc2c(s1)CCC2,0.6,-3.4,/,54.4*,0.4,0.6,38.5*
CCOC(=O)C[C@H]1c2ccccc2S(=O)(=O)N1c1cccc(OC)c1,-1.1,-11.1,0.7,0.1,2.6,2.5,/
CCOc1ccc(C(=O)OC(C)CN2CCCCC2)cc1 (configuration not stated),3.9,5.0,-1.9,56.6*,0.4,5.7,-1.4
Cc1ccc(Cl)cc1NC(=O)c1ccccc1OCC(=O)N1CCOCC1,-2.6,4.8,-7.0,13.1,4.2,-1.3,/
CCCNC(=O)COC(=O)c1ccc(OCC(=O)Nc2ccccc2OC)c(OC)c1,0.0,-0.8,-2.0,51.4*,-1.5,-6.0,44.8*
Cc1ccc(/C=c2\sc3nc(-c4ccco4)nn3c2=O)o1,4.7,-6.4,19.9,39.1*,1.2,9.5,1.1
CC(NC(=O)COC(=O)c1ccc(N2CCCC2=O)cc1)c1ccc(F)cc1 (configuration not stated),2.7,-0.8,3.8,77.5*,3.4,4.3,67.7*
COc1ccc(C(=O)COC(=O)Cn2[nH]c(=O)c3ccccc3c2=O)c(OC)c1,-4.9,-19.3,6.5,-5.2,-1.1,-0.1,/
CN(C(=O)COC(=O)/C=C/c1ccccc1[N+](=O)[O-])c1ccccc1,0.2,11.2,6.1,16.8,-0.3,8.2,/
COc1ccccc1-c1sc2ccccc2c1-c1cnc(N2CCOCC2)nc1,/,-2.0,/,/,/,/,/
Cc1ccc(C)c(S(=O)(=O)Nc2ccc3oc(C)c(C(=O)O)c3c2)c1,-0.6,-14.4,23.7,37.6*,1.3,7.3,13.9
COc1ccc(CCNC(=O)COC(=O)c2ccc(N3CCCC3=O)cc2)cc1,7.7,-11.2,1.8,55.6*,0.6,3.4,39.7*
O=C(O)/C(=C\c1ccc(Cl)c([N+](=O)[O-])c1)c1ccc(S(=O)(=O)N2CCCCC2)s1,20.8,6.2,18.2,31.8*,-3.2,14.3,7.7
COc1cccc(NC(=O)COC(=O)c2ccccc2C(=O)N(C)c2ccccc2)c1,0.1,-3.6,3.6,71.2*,-1.4,3.0,69.0*
O=[N+]([O-])c1ccc(SCCc2ccncc2)cc1,4.9,-4.6,4.9,34.4*,1.5,5.5,7.1
CCOc1ccc(C(=O)OCC(=O)Nc2cccc(S(=O)(=O)N3CCCC3)c2)cc1,-0.7,-9.3,9.2,68.2*,1.3,-3.0,57.1*
SMILES,PAFAH1B2 inh,eLon inh,pPAFAH FP inh,PAFAH2 inh,Rin1 Abl inh,PAFAH1B3 inh,PAFAH2 confirm
O=C(COc1ccccc1F)Nc1ccc(N2CCOCC2)cc1N1CCOCC1,-0.1,6.5,/,13.1,2.5,-2.5,/
O=C(OCC(=O)C12CC3CC(CC(C3)C1)C2)c1cccnc1Cl,9.2,4.6,8.2,47.0*,-2.3,3.4,37.0*
COc1cccc(CNC(=O)[C@@H]2CCCN2C(=O)[C@H]2CCCCN2)c1,/,0.3,/,/,/,/,/
COc1cc(C(=O)N2CCN(c3ccccc3)CC2)c2ccccc2n1,2.4,-0.7,/,2.0,1.5,3.6,/
O=C(O/N=C1\CCS(=O)(=O)c2sccc21)c1ccc(F)cc1,2.9,2.8,2.3,52.1*,-0.2,-2.1,55.3*
CC(C)CCN1C(=O)c2ccc(C(=O)Nc3ccccc3C(=O)O)cc2C1=O,2.1,-7.0,/,40.3*,4.8,0.6,19.9
COc1ccccc1CNC(=O)c1cc(C(=O)CC(C)C)c[nH]1,3.9,-4.8,-0.2,-2.5,-1.3,4.4,/
C=CCOc1ccc(/C=C/C(=O)OCC(=O)NCC2CCCCC2)cc1,-1.2,6.6,7.6,68.0*,-1.4,2.2,66.2*
Cc1ccc(/C(N)=N/OC(=O)CSc2ccccc2)cc1,7.1,-2.1,5.1,4.5,-5.7,-0.8,/
O=C(COC(=O)C12CC3CC(CC(O)(C3)C1)C2)Nc1ccc(OC(F)F)cc1,3.7,4.0,/,45.2*,0.2,10.3,29.2
CN1CCN(S(=O)(=O)c2cccc(C(=O)N(C)CC(=O)Nc3ccc(Cl)c(Cl)c3)c2)CC1,10.9,-7.2,/,-11.5,1.5,6.1,/
Cc1ccc(S(=O)(=O)N(C)CC(=O)NNC(=O)CCS(=O)(=O)c2ccccc2)cc1,0.8,0.7,0.5,3.0,0.0,9.0,/
O=C(O)COc1ccc(Br)cc1CP(=O)(c1ccccc1)c1ccccc1,8.2,-3.5,5.8,-4.1,-0.9,-3.9,/
O=C(CCCN1C(=O)/C(=C\c2cccs2)SC1=S)Nc1ccccc1O,/,-11.4,/,/,-2.8,/,/
O=C(O/N=C1\CCS(=O)(=O)c2sccc21)c1ccccc1,-4.0,-0.5,3.5,73.3*,1.9,5.8,71.5*
Cc1ccc(NC(=O)COC(=O)CCC2CCCC2)c(Br)c1,1.8,-1.4,17.8,31.4*,-1.7,5.7,14.0
